GLP-1R agonist = agonists of human GLP-1 receptor; P43220; HEK293 GLP-1R CRE-luciferase, luminescence, 4-6 h; cells express a hypersensitive GLP-1R form; Potency, µM (top dose mostly 45.6 µM), actives largely listed as activators; 380,000 compounds, 0.007% hits; AID 624172
Target sequence (P43220 whole entry, looked up): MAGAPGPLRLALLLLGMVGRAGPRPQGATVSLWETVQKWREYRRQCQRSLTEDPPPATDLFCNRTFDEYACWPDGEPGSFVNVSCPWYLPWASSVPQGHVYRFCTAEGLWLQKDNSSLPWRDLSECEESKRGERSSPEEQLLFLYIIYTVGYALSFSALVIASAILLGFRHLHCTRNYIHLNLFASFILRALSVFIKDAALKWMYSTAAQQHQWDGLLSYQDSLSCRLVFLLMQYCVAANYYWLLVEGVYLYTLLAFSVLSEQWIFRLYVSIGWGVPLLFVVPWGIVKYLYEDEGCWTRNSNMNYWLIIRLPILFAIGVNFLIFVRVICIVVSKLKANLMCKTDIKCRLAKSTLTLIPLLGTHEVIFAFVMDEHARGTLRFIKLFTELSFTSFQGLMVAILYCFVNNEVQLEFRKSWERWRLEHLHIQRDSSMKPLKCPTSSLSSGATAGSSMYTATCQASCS
HEK293 tox = cytotoxicity counter-screen for GLP-1 receptor inverse agonists; HEK293 cAMP-luciferase reporter cells, luminescence, 24 h; Potency, µM (series often up to 38.3 µM), most hits filed as inhibitors; 410,000 compounds, 0.13% hits;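 further: loss of luciferase light is scored as toxicity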
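Step one: seed cells (200 cells/uL, DMEM with 10% Nu serum, 1% pen-strep). Step two: 12-hour incubation at 37 deg C. Step three: pin 23 nL compound, incubate 24 hr. Step four: add luciferase reagent, read luminescence 12 min later.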
ClpP mod = qHTS Assay for Activators of ClpP; ATP-dependent Clp protease proteolytic subunit (Bacillus subtilis (strain 168)), P80244; purified B. subtilis ClpP, FRET peptide cleavage, 20 min; Potency, µM (titrated, usually from 57.5 µM); 340,000 compounds, 1.9% hits; AID 651965, 2013; active means well fitted falling curve with a large enough effect; inconclusive means small, poorly fitted or top-dose-only effect; inactive means no such curve, though single readings can be large or run the other way; further: the source files actives as falling curves though it sought activators and does not explain the sign; nearly all actives have a fitted effect of over 65% in size
Target sequence (P80244 whole entry, looked up): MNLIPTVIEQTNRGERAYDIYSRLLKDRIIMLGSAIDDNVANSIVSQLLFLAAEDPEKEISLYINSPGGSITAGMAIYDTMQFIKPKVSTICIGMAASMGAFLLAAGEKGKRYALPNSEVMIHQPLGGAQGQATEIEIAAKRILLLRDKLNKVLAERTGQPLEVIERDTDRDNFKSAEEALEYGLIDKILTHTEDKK
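Buffer: 100 mM Tris/HCl pH8, 100 mM KCl, 0.05% low protease BSA, 2.5% glycerol, 0.01% Tween-20. ClpP 10 microg/mL final; 20 min RT; delta FRET normalized to ADEP and DMSO controls.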
GLP-1R inv ag = inverse agonists of human GLP-1 receptor; 410,000 compounds, 1.6% hits; Potency, µM (series often up to 38.3 µM), most hits filed as inhibitors; P43220; HEK293 GLP-1R CRE-luciferase, luminescence, 24 h; GLP-1R form is constitutively active; further: nearly all actives have a fitted effect of over 55% in size
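Stable HEK293 clone (constitutively active GLP-1R + cAMP-response luciferase); 200 cells/uL plated, 12 h pre-culture, compound 24 hr, 37 deg C/5% CO2; detection reagent 12 min RT; luminescence.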
Of the large screens only hits and unclear results are named; the others gave an inactive call; ! = not confirmed by another sample. This is a sample that favours compounds with a hit; in the whole collection about 3.2% have one here. Unless noted, the call rests on the fitted dose curve; in most records, active means well fitted curve in the direction sought with a large enough effect; inconclusive means small, poorly fitted or top-dose-only effect, or another doubt; inactive means no such curve, though single readings can be large; an effect the other way counts as inactive or inconclusive.

CCCCC(=O)Oc1ccccc1C1SCc2cc(C)c(C)cc2CS1	none
COc1ccc(-c2nnc(SCC(=O)N3CCc4ccccc43)o2)cc1OC	none (no result: GLP-1R agonist)
COc1cc2cc(CN(CCc3ccccc3C)C(=S)NCCCN(C)C)c(=O)[nH]c2cc1OC	ClpP mod 14µM, GLP-1R inv ag inconclusive
CCc1cc(-c2nnn(-c3cc(C(C)C)ccc3C)c2CC)ccc1-c1cn(CCc2c[nH]c3ccccc23)nn1	GLP-1R inv ag 2.5µM
C=CCn1c(=NC(=O)c2ccco2)sc2cc(C(=O)OC)ccc21	ClpP mod 22.4µM
CC(C)(C)c1ccc(-c2n[nH]c(=S)n2-c2ccccc2)cc1	HEK293 tox inconclusive, ClpP mod 8.9µM
Cc1ccc(F)cc1CNC(=O)c1cc(COc2ccc3ncccc3c2)on1	GLP-1R inv ag inconclusive (no result: ClpP mod)
COC(=O)c1ccc(NC(=O)CN2CCN(S(=O)(=O)c3ccc(Br)cc3)CC2)cc1	GLP-1R inv ag 3.5µM!
CC1=C(C(=O)N2CCOCC2)C(c2ccccc2F)C2=C(CC(C)(C)CC2=O)N1 (centres undefined)	ClpP mod 14µM
Cc1ccc(-n2c(-c3ccccc3)n[nH]c2=S)cc1	HEK293 tox inconclusive
Cn1c(/C=N/n2cnnc2)nc2ccccc21	ClpP mod 14µM
Cc1ccc(O)c(-c2cc(-c3cccc(Br)c3)n[nH]2)c1	GLP-1R inv ag 10µM (no result: ClpP mod)
CN(C)CCn1c2c(c(SCC(=O)Nc3cccc(C(F)(F)F)c3)nc1=O)CCCC2	GLP-1R inv ag 10µM
COc1ccc2nc(/N=C(\N)NC(=O)C(C)(C)C)nc(C)c2c1	ClpP mod 31.6µM
Cc1sc2ncnc(N3CCN(C(=O)c4ccco4)CC3)c2c1C	none (no result: ClpP mod)
Cc1ccc(Sc2ccc(N3CCCC(C(=O)Nc4ccc(Br)cc4)C3)nn2)cc1 (centres undefined)	ClpP mod inconclusive
CCN1C(=O)[C@@H]2Cc3c([nH]c4ccccc34)C(c3cc(OC)c(OC)c(OC)c3)N2C1=S (some centres undefined)	GLP-1R inv ag inconclusive
CNC(=O)COc1ccccc1C(=O)Nc1ccc2c(c1)oc1ccccc12	ClpP mod 4µM
COc1cc([C@H]2c3[nH]c4ccccc4c3C[C@H]3C(=O)N4[C@@H](c5cc(OC)c(OC)c(OC)c5)c5[nH]c6ccccc6c5C[C@H]4C(=O)N23)cc(OC)c1OC	GLP-1R inv ag 10µM
COc1cccc(N2CC(NC(=O)COc3ccccc3F)CC2=O)c1 (centres undefined)	none (no result: GLP-1R agonist)
COc1ccc(C(=O)/C=C/c2cn(CC(O)CN3CCc4ccccc43)c3ccccc23)cc1OC (centres undefined)	GLP-1R inv ag 10µM (no result: GLP-1R agonist)
CCC1SC2=NC(C)=C(C(=O)OCC(C)C)C(/C=C/c3ccccc3OC)N2C1=O (centres undefined)	GLP-1R inv ag 7.9µM
Cc1ccc2cccc(N=Cc3c(C)[nH]n(-c4ccccc4)c3=O)c2n1	GLP-1R inv ag 5.6µM
Cc1ccc(NC(=O)c2ccc(Cl)c(S(=O)(=O)N3CCCCCC3)c2)nc1	GLP-1R inv ag 7.08µM (no result: ClpP mod)
CCc1nnc(NC(=O)CSc2nc3c([nH]c4ccccc43)c(=O)n2-c2cc(C)cc(C)c2)s1	none
Cc1ccc(S(=O)(=O)c2nc(-c3ccccc3Cl)oc2N2CCCCCC2)cc1	ClpP mod 18µM, GLP-1R inv ag inconclusive (no result: GLP-1R agonist)
CCN(CC)c1ccc(NC(=O)c2c(C)nn(-c3ccc(F)cc3)c2-n2cccc2)c(C)c1	GLP-1R inv ag 5µM
CN1CCN(NC(=O)COc2cccc(C(F)(F)F)c2)CC1	none
C/C(=N\NC(=O)c1ccc(F)cc1)c1ccccn1	GLP-1R inv ag 1.1µM
COc1ccc(C2C(C(C)=O)=C(C)Nc3ncnn32)cc1OC (centres undefined)	none
Cc1ccc(S(=O)(=O)c2nc(-c3ccccc3Cl)oc2N2CCN(C)CC2)cc1	GLP-1R inv ag 10µM
C=CCNC(=O)c1cnn2c1NC(=C)C=C2C	none (no result: GLP-1R agonist, HEK293 tox, GLP-1R inv ag)
COCCn1c(=NC(=O)c2ccco2)sc2cc(C(=O)OC)ccc21	none
CC(C)CCNC(=O)c1cc(-c2ccc(Br)s2)nc2ccccc12	none (no result: GLP-1R agonist)
Cc1cc(C)c(NC(=O)c2ccc(CNS(=O)(=O)c3cc(C(F)(F)F)ccc3Cl)cc2)c(C)c1	HEK293 tox inconclusive, GLP-1R inv ag 6.3µM
O=C(Cn1ncc2c3ccccc3n(Cc3ccccc3F)c2c1=O)NC1CCCCCC1	none (no result: GLP-1R agonist)
N#Cc1nc(-c2ccc(COc3ccc(Cl)cc3)o2)oc1N1CCC(C(N)=O)CC1	ClpP mod 31.6µM (no result: GLP-1R agonist)
C=CCOc1c(CNc2cccc(C(=O)O)c2)cccc1OCC	ClpP mod 32µM
Cc1ccccc1C(=O)Nc1nnc(SCc2cc(=O)c3c(C)ccc(C)c3[nH]2)s1	none (no result: GLP-1R agonist)
Cc1c(Cl)ccc2sc(NC(=O)c3ccc(S(=O)(=O)N4CCCc5ccccc54)cc3)nc12	GLP-1R inv ag inconclusive (no result: GLP-1R agonist)
CC(C)c1ccc(Nc2ncnc3onc(-c4ccc(F)cc4)c23)cc1	ClpP mod 22µM, GLP-1R inv ag inconclusive (no result: GLP-1R agonist)
N#Cc1nc(-c2ccc(Cl)cc2)oc1NCc1cccc2c1OCO2	ClpP mod 11.2µM
COc1ccccc1/C=C/c1nc2ccccc2o1	none (no result: GLP-1R agonist, HEK293 tox, GLP-1R inv ag)
O=C(Nc1ccc2c(c1)[nH]c(=O)c1ccccc12)C(F)(F)F	none
COc1cc2nc(Nc3ccc(C)c(Cl)c3)nc(N)c2cc1OC	HEK293 tox inconclusive, GLP-1R inv ag 3.2µM (no result: ClpP mod)
CCOC(=O)CN[C@@H](C(=O)N1CC[C@H]1C(=O)NCc1ccc(/C(N)=N/O)cc1)C1CCCCC1	none (no result: HEK293 tox, ClpP mod, GLP-1R inv ag)
Cc1ccccc1Nc1c(-c2ccsc2)nc2c(C)cccn12	GLP-1R inv ag inconclusive (no result: GLP-1R agonist)
CCC12CN3CC(C)(CN(C1)C3c1c[nH]c3ccccc13)C2=O (centres undefined)	none (no result: GLP-1R agonist)
Cc1ccc(C)c(N2CCN(C(=O)Cn3ncc4ccsc4c3=O)CC2)c1	none
O=C(C1CC1)N1CCc2cc(Br)cc(S(=O)(=O)Nc3ccc(F)c(F)c3)c21	HEK293 tox inconclusive, GLP-1R inv ag 22.4µM
COc1ccccc1CNC(=O)C(C)n1c(=O)cc(-c2ccccc2)c2c(C)nn(C)c21 (centres undefined)	GLP-1R inv ag inconclusive (no result: GLP-1R agonist)
O=C(c1cc2c(=O)oc3ccccc3c2s1)N1CCN(c2cccc(Cl)c2)CC1	none
CN(Cc1nc2ccccc2c(=O)[nH]1)Cc1nc2ccsc2c(=O)[nH]1	HEK293 tox 13µM (no result: ClpP mod)
CCc1nc2ccc(C(=O)NCCCN3CCN(c4ccc(F)cc4)CC3)cc2nc1CC	none
CC(C)(Oc1ccc(Cl)cc1)C(=O)Nc1ccc2oc(-c3ccncc3)nc2c1	ClpP mod 28.2µM
